As usually defined, the AC50 is the midpoint of the concentration-response curve, whichever way the signal moves.

Experimental findings from PubChem BioAssay (EPA / NIEHS) are described below.

The nature of assay [1]: CCTE_Shafer_MEA_acute_burst_percentage_std: CCTE's Neural Acute Assay for Standard Deviation of Burst Percentage, Shafer Lab (AID 2284018).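 Note: fitted in the negative direction so actives lower burst percentage SD.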 Put shortly: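 Rat primary cortical neurons on 48-well MEAs, DIV 13 or 15, 37 C. 40-min baseline then 40-min recording with compound (0.03-40 uM); well-level SD of per-electrode burst spike percentage, expressed as percent change from baseline.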

A short description of assay [2]: CCTE_Shafer_MEA_acute_per_network_burst_spike_number_mean: CCTE's Neural Acute Assay for Average Number of Spikes in a Network Burst, Shafer Lab (AID 2284019). An outline of the steps: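 Rat cortical cultures, DIV 13/15; spike threshold 8x rms noise, 300-5000 Hz band-pass, 12.5 kHz sampling; wells need >/= 10 active electrodes. Compound 0.03-40 uM, 40 min, 37 C; % change vs own baseline, DMSO negative control.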

Assay [3] is described as follows: CCTE_Shafer_MEA_acute_per_network_burst_spike_number_std: CCTE's Neural Acute Assay for Standard Deviation of Number of Spikes in a Network Burst, Shafer Lab (AID 2284020).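 Note: fitted for decrease in spike-number SD versus DMSO so actives lower it.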 Put shortly: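 Rat cortical cultures, DIV 13/15, 37 C; 20-min stabilisation, 40-min baseline, compound 0.03-40 uM, 40-min re-record. Spikes detected at 8x rms noise (300-5000 Hz band-pass). Readout: % change from baseline in per-burst spike-number SD.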

A short description of assay [4]: CCTE_Shafer_MEA_acute_per_network_burst_electrodes_number_mean: CCTE's Neural Acute Assay for Mean Number of Electrodes in a Network Burst, Shafer Lab (AID 2284021).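 Note: curves fitted for decreases only so hits reduce electrodes per burst.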 An outline of the steps: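 Cultures of rat cortex neurons were exposed on DIV 13 or 15 to compounds at 0.03-40 uM in at least three wells each. Activity over 40 min before and 40 min after exposure at 37 C gave the percent change in electrodes per network burst.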

A short description of assay [5]: CCTE_Shafer_MEA_acute_network_burst_percentage: CCTE's Neural Acute Assay for Percentage of Network Bursts, Shafer Lab (AID 2284022).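 Note: rat primary cortical neuron networks on multiwell MEA recorded 40 min; curves fitted for loss so actives lower network burst percentage.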 Put shortly: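 Cortical neurons from rat were grown over microelectrode arrays and used on day 13 or 15 in vitro. Wells with at least 10 active electrodes received test chemical at 0.03-40 uM. Activity during 40 min of exposure was compared with the preceding 40-min baseline.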

Assay [6] is described as follows: CCTE_Shafer_MEA_acute_cross_correlation_HWHM: CCTE's Neural Acute Assay for Cross Correlation at Half Width at Half Maximum, Shafer Lab (AID 2284026).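 For outcome: spontaneous network firing of rat primary cortical neurons on multiwell microelectrode arrays.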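 Note: percent change per well from pre-dose baseline in spike cross-correlogram half width; hits are a decrease in cross-correlogram half width relative to DMSO.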 An outline of the steps:
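Primary cortex (rat), MEA, DIV 13/15; compound 0.03-40 uM; 40 min pre + 40 min post at 37 C; spike threshold 8x rms; wells need ≥10 active electrodes; endpoint = % change in cross-correlogram HWHM vs baseline, DMSO negative control.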

In assay [7] the target is Estrogen receptor (Homo sapiens) (UniProt P03372). As to the kind of experiment: CCTE_Deisenroth_AIME_384WELL_LUC_Active: CCTE's 384-well Estrogen Receptor Transactivation Assay with AIME metabolic competence (ERTA luciferase; metabolism positive), Deisenroth Lab (AID 2284030; active = hit-call score of the fitted dose curve at least 0.9, where 1 is the maximum). An outline of the steps:
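In this metabolism-positive format, a 2-hour exposure to alginate-immobilized rat S9 precedes a 24 hour luciferase transactivation readout in VM7Luc4E2 cells. Dosing spans 10 concentrations from 0.002 to 200 uM.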

Assay [8] can be described thus: CCTE_Deisenroth_AIME_384WELL_CTox_Active: Cytotoxicity Assessment (CTOX) in CCTE's 384-well Estrogen Receptor Transactivation Assay with AIME metabolic competence (metabolism positive), Deisenroth Lab (AID 2284037; active = hit-call score of the fitted dose curve at least 0.9, where 1 is the maximum;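 note: chemicals first conditioned 2 h by alginate-bound induced rat liver S9 before cells; activity means signal loss indicating cell death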). An outline of the steps: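 Chemicals pre-incubated 2 hours with alginate-immobilised phenobarbital/beta-naphthoflavone-induced male Sprague Dawley rat liver S9, then conditioned medium applied 24 hour to VM7Luc4E2 cells. Viability by fluorogenic protease substrate; 10-point series 0.002 - 200 uM.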

Assay [9] concerns the target Estrogen receptor (Homo sapiens) (UniProt P03372). As to the kind of experiment: CCTE_Deisenroth_AIME_384WELL_LUC_Inactive: CCTE's 384-well Estrogen Receptor Transactivation Assay without AIME metabolic competence (ERTA luciferase; metabolism negative), Deisenroth Lab (AID 2284038; active = hit-call score of the fitted dose curve at least 0.9, where 1 is the maximum;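 note: VM7Luc4E2 breast cells given medium preincubated 2 h with S9-free microspheres; hits raise estrogen receptor luciferase signal so potencies reflect agonists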). Put shortly:
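VM7Luc4E2 ER transactivation, luciferase bioluminescence after 24 h, using medium pre-incubated 2 h with S9-free alginate microspheres. Concentrations 0.002–200 uM; gain of signal fitted relative to 17beta-estradiol.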

Assay [10] is described as follows: CCTE_Deisenroth_AIME_384WELL_CTox_Inactive: Cytotoxicity Assessment (CTOX) in CCTE's 384-well Estrogen Receptor Transactivation Assay without AIME metabolic competence (metabolism negative), Deisenroth Lab (AID 2284039; active = hit-call score of the fitted dose curve at least 0.9, where 1 is the maximum;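 note: cell viability via live-cell protease substrate cleaved to fluorescent probe; cells exposed 24 h to medium preincubated 2 h with alginate-water beads without S9; loss of fluorescence signal means loss of viability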). Put shortly:
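VM7Luc4E2 cells, metabolism-negative arm: test chemicals (0.002–200 uM, 10 points) pre-incubated 2 h with alginate-water microspheres, then medium transferred to cells for 24 h. Viability read as protease-substrate cleavage to fluorescent probe; loss-of-signal, bidirectional fitting.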

Assay [11] addresses Estrogen receptor (Homo sapiens) (UniProt P03372). Briefly: CCTE_Deisenroth_AIME_384WELL_LUC_Shift: CCTE's 384-well Estrogen Receptor Transactivation Assay with AIME metabolic competence data shift (ERTA luciferase; difference in metabolism positive and negative), Deisenroth Lab (AID 2284041).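 Note: shift is response with S9 minus without S9 so positive means metabolism raised ER signal.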 An outline of the steps:
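Chemicals (0.002–200 uM, 10 points) pre-incubated 2 h with alginate-encapsulated induced male Sprague Dawley rat liver S9 or S9-free, then medium applied 24 h to VM7Luc4E2 cells; luciferase. Endpoint is per-concentration difference, S9-positive minus negative.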

Assay [12] in a line: CCTE_Shafer_MEA_dev_firing_rate_mean: CCTE's Neural Network Formation Assay for Mean Firing Rate, Shafer Lab (AID 2284031). Put shortly:
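Spike frequency (spikes/recording length, averaged over active electrodes) was recorded on days 5, 7, 9 and 12 and collapsed to AUC; rat cortical cultures received compound continuously over 12 days of network development.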

Assay [13] is described as follows: CCTE_Shafer_MEA_dev_per_burst_spike_percent: CCTE's Neural Network Formation Assay for Percent of Spikes in a Burst, Shafer Lab (AID 2284032). Put shortly: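 Value is trapezoidal AUC over recordings on days 5, 7, 9 and 12 of the well-mean fraction of spikes falling in single-electrode bursts; rat cortical cultures exposed continuously from plating, treatment renewed DIV 5 and 9, fitted downward against DMSO.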

Assay [14] can be described thus: CCTE_Shafer_MEA_dev_active_electrodes_number: CCTE's Neural Network Formation Assay for Number of Active Electrodes, Shafer Lab (AID 2284040; active = hit-call score of the fitted dose curve at least 0.9, where 1 is the maximum). An outline of the steps: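 Counts electrodes per well firing at least 5 spikes/min, recorded on days 5, 7, 9 and 12 in rat cortical cultures dosed continuously from plating (treatment refreshed DIV 5, 9). Value is the area under the curve over recordings, fitted downward relative to DMSO.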

A short description of assay [15]: CCTE_Shafer_MEA_dev_burst_rate: CCTE's Neural Network Formation Assay for Burst Rate, Shafer Lab (AID 2284042). Put shortly: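 Primary rat cortical neurons on PEI-coated 48-well MEA plates (laminin added with cells at plating) (16 electrodes/well), exposed from plating to day 12, dosing renewed at DIV 5 and 9. Burst rate averaged over active electrodes, recorded DIV 5, 7, 9, 12, summarized as AUC; loss versus DMSO.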

Assay [16] can be described thus: CCTE_Shafer_MEA_dev_bursting_electrodes_number: CCTE's Neural Network Formation Assay for Number of Bursting Electrodes, Shafer Lab (AID 2284043; active = hit-call score of the fitted dose curve at least 0.9, where 1 is the maximum). Put shortly: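 Rat cortical primary neurons, 48-well MEA, 16 electrodes/well; dosing DIV 0–12, re-dosed with full media change DIV 5, 9. Recordings DIV 5/7/9/12, AxIS adaptive spike detector; bursting electrode = ≥1 burst/2 min. AUC across days; loss of signal vs DMSO.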

Assay [17] in a line: CCTE_Shafer_MEA_dev_per_burst_interspike_interval: CCTE's Neural Network Formation Assay for Burst Interspike Interval, Shafer Lab (AID 2284044). Put shortly: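 Developmental network-formation MEA in primary rat cortical cultures with exposure spanning days 0–12. Within-burst ISI is averaged per well and integrated across recording days by area under the curve, with DMSO as negative control baseline.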

Assay [18] can be described thus: CCTE_Shafer_MEA_dev_burst_duration_mean: CCTE's Neural Network Formation Assay for Mean Burst Duration, Shafer Lab (AID 2284045). An outline of the steps:
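Rat cortical cultures, 1.5 x 10^5 cells/well with laminin drop; continuous dosing days 0–12, media plus treatment refreshed DIV 5, 9. AxIS adaptive spike detection; mean single-electrode burst duration, AUC over four recordings, negative direction vs DMSO.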

Assay [19] is described as follows: CCTE_Shafer_MEA_dev_interburst_interval_mean: CCTE's Neural Network Formation Assay for Mean Interburst Interval, Shafer Lab (AID 2284046).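 Note: well-mean interburst interval of bursting electrodes as AUC over four recording days; curve fitted for decrease in interburst interval relative to DMSO.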 Put shortly: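 Recordings on days 5, 7, 9 and 12 give well-mean interburst interval across actively bursting electrodes, summarized as area under the curve. Cultures: rat cortical neurons, continuous exposure from day 0, compound renewed at feeds; decrease analyzed versus DMSO.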

A short description of assay [20]: CCTE_Shafer_MEA_dev_inter_network_spike_interval_mean: CCTE's Neural Network Formation Assay for Mean Inter-network Spike Interval, Shafer Lab (AID 2284047). Put shortly: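 Primary rat cortical neurons on 16-electrode MEA wells, exposed from plating day 0 through DIV 12, compound renewed at DIV 5 and 9 media changes. Mean interval between network-spike peaks recorded DIV 5, 7, 9, 12; collapsed as trapezoidal AUC, fitted downward versus DMSO.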

Inconclusive results are not listed. The source made the active and inactive calls. Rule for the calls, unless noted: active = hit-call score of the fitted dose curve at least 0.9, where 1 is the maximum; inactive = score below 0.9.

Chain of Estrogen receptor (Homo sapiens) (P03372 whole entry, looked up): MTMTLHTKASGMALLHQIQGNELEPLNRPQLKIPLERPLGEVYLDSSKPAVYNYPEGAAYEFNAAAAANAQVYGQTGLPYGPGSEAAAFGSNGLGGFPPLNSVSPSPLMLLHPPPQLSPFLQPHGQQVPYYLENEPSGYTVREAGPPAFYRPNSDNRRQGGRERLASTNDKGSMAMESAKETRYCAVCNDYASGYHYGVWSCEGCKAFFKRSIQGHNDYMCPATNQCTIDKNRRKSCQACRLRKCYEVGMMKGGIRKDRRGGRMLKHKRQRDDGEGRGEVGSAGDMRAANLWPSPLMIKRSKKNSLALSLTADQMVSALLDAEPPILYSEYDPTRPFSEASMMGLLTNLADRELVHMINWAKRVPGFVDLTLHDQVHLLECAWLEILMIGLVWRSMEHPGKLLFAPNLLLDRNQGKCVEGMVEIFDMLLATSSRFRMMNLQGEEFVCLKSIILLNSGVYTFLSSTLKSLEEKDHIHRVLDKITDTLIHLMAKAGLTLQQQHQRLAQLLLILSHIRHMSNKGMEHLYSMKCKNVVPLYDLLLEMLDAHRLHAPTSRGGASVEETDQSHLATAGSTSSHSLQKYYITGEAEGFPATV

In the case of `O=C(Nc1ccc2c(O)c(N=Nc3ccc(N=Nc4ccc(S(=O)(=O)O)cc4)cc3)c(S(=O)(=O)O)cc2c1)c1ccccc1`, the outcome in [1], in assay [2], in [3], in [4], in assay [5] and in assay [6] was inactive.
With `CCCCCCCCCCCC(=O)OCC(O)CO` (configuration not stated), the compound was called inactive in [7], in assay [9], in [10] and in assay [11]. Moreover, the AC50 in assay [8] is 0.0666 µM (active).
Regarding `CS(=O)(=O)OCCCCOS(C)(=O)=O`, the call in assay [7], in [12], in [13], in assay [9], in assay [14] and in [11] was inactive. The compound was called inactive in assay [15], in assay [16], in [17], in assay [18], in assay [19] and in assay [20].
`CCOC(=O)C(C#N)=C(c1ccccc1)c1ccccc1`: the outcome in assay [1], in [2], in assay [3], in assay [4], in assay [5] and in [6] was inactive.
`CN(C)CCOC(C)(c1ccccc1)c1ccccn1` (configuration not stated): the call in assay [12], in assay [13], in assay [14], in assay [15], in assay [16] and in assay [17] was inactive. The compound was classed as inactive in assay [18], in assay [19] and in assay [20].
`COCCOCCOCCO`: the compound was called inactive in assay [12], in assay [13], in assay [8], in [10], in assay [14] and in assay [15]. Besides, the result in assay [16], in assay [17], in [18], in assay [19] and in [20] was inactive.
On to `CC(CN=Cc1ccccc1O)N=Cc1ccccc1O` (configuration not stated), for which the compound was called inactive in assay [1], in [3], in [4] and in [5]. The AC50 in assay [2] and in assay [6] was 15 µM (active) throughout.
For `CCCCCCCCSCCO`, the compound was called inactive in assay [8] and in assay [10].
Consider `Nc1ccccc1[N+](=O)[O-]`, for which the compound was called inactive in assay [10].
As for `O=C1OC(=O)c2c(Cl)c(Cl)c(Cl)c(Cl)c21`, the outcome in [8] and in assay [10] was inactive.
`Oc1ccc2cc(SSc3ccc4cc(O)ccc4c3)ccc2c1`: the compound was classed as inactive in assay [8] and in assay [10].
Consider `CN1C(=O)c2ccccc2C1=O`, for which the outcome in assay [10] was inactive.
The same measure, in the same setting: for `CCOC(=O)C1OC1c1ccccc1` (configuration not stated) the value was “inactive”.
`CCC(=O)O[C@@H]1C[C@H]2CC[C@]1(C)C2(C)C`: the call in [8] was inactive.
In the case of `CC(C)CC(C)CC(O)CC(C)C` (configuration not stated), the compound was classed as inactive in [8] and in [10].
Turning to `Nc1ccc(N)c2c1C(=O)c1ccccc1C2=O`, the values for the AC50 in assay [8] and in assay [10] were 52 µM (active) and 28.9 µM (active), respectively.
On to `O=P(O)(O)O`, for which the compound was classed as inactive in [8] and in [10].
Take `C=C(C)[C@@H]1CC=C(C)C(=O)C1`: the compound was classed as inactive in assay [10].
For the compound `CCCCCCCCCCCCCCN(CCO)CCO`, the compound was classed as inactive in assay [8].
`COc1ccccc1N=Nc1c(S(=O)(=O)O)cc2cc(S(=O)(=O)O)cc(NC(C)=O)c2c1O`: the result in [8] was inactive. Also, the AC50 in assay [10] is 42.9 µM (active).
For `O=C(CC(=O)c1ccccc1)c1ccccc1`, the outcome in [8] and in assay [10] was inactive.
